# Values joined by “and” are separate entries in the source; they are usually repeats but may differ in a detail not shown here. Equal entries are not always repeated. More than one record can exist for a structure, and the calls need not agree. Active and inactive are the calls of the source. Rule for the calls: active = hit-call score of the fitted dose curve at least 0.9, where 1 is the maximum; inactive = score below 0.9.
# Read-out: Tumor necrosis factor (Homo sapiens) (UniProt P01375)
# Test: BSK_BT_xTNFa: BioMAP Diversity Plus: BT Assay for Tumor necrosis factor alpha (TNF-alpha) Biomarker Activity (AID 2284230)
# Conditions: primary human B cells with PBMC
# Procedure: BSK_BT is a cell-based, multiplexed-readout assay that uses B cell and peripheral blood mononuclear cells, a human vascular primary cell co-culture, with measurements taken at 24 hours after chemical dosing in a microplate: 96-well plate.BSK_BT_xTNFa is an assay component of the BSK_BT assay. It measures secreted TNF-alpha related to regulation of gene expression using LumineX xMAP technology.Data from the assay component BSK_BT_xTNFa was analyzed at the endpoint, BSK_BT_xTNFa, in the positive analysis fitting direction relative to DMSO as the negative control and baseline of activity. Using a type of cytokine quantitation reporter, gain or loss-of-signal activity can be used to understand protein changes. To generalize the intended target to other relatable targets, this assay endpoint is annotated to the 'cytokine' intended target family, where the subfamily is 'inflammatory factor'.
# The levels of cell surface (or secreted, indicated by the prefix "s") biomarker endpoints were measured by ELISA. Overt cytotoxicity to cells in confluent adherent cultures (all systems other than the BT system) was assessed by measuring total protein levels using sulforhodamine B (SRB) staining in parallel cultures at the time of biomarker measurements, indicated as SRB endpoints. For proliferation assays for adherent cell types, individual cell types are cultured at sub-confluence and relative cell numbers quantified by SRB staining at time points optimized for each system (48 h: 3C and CASM3C systems; 72 h: BT and HDF3CGF systems; 96 h: SAg system). SRB was performed by staining cells with 0.1% SRB after fixation with 10% TCA and reading wells at 560 nm.Viability and proliferation of PBMC (T cells) was quantified by Alamar Blue reduction for the SAg and BT systems. For PBMC viability (referred to as PBMC Cytotoxicity within the assay endpoint names), cells were plated (75,000/well in a 96-well plate) and then chemical samples added for 1 h before addition of activators, SEB and TSST-1 (20 ng/mL final concentration each). Cells were incubated for 90 h. Then, Alamar Blue (20 uL/well) (Invitrogen, Cat DAL1100) was added for 6 h, and the plates were read with a fluorescence microplate reader at 546/580 nm (excitation/emission). For PBMC proliferation, cells were plated and activated as above but incubated for only 16 h prior to addition of Alamar Blue. Plates were read after 6 h.
# Tumor necrosis factor (Homo sapiens), sequence (P01375 whole entry, looked up): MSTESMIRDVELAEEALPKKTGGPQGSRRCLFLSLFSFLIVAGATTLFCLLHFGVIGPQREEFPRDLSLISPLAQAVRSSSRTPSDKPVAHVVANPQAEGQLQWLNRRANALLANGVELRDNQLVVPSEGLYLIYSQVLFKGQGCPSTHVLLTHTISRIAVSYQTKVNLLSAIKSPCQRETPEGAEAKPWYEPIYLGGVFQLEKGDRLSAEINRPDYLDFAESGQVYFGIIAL
Compound,AC50,outcome
O=P(O)(O)CCC(F)(F)C(F)(F)C(F)(F)C(F)(F)C(F)(F)C(F)(F)C(F)(F)C(F)(F)F,30 µM (active),inactive
O=C(CC(=O)C(F)(F)C(F)(F)C(F)(F)F)c1cccs1,35.6 µM (active) and 39.6 µM (active),–
CN(C)c1ccc(C(=C2C=CC(=[N+](C)C)C=C2)c2ccccc2)cc1,0.805 µM (active),–
C=CC(=O)OCCC(F)(F)C(F)(F)C(F)(F)C(F)(F)C(F)(F)C(F)(F)C(F)(F)C(F)(F)F,–,inactive
CCCCCCCCCCCCCCCCCC[N+](C)(C)Cc1ccccc1,3.16 µM (active),–
O=S(=O)(O)C(F)(F)C(F)(F)C(F)(F)C(F)(F)C(F)(F)C(F)(F)C(F)(F)C(F)(F)C(F)(F)C(F)(F)F,–,inactive
COc1cccc(O)c1,–,inactive
OCC(F)(F)C(F)(F)C(F)(F)C(F)(F)C(F)(F)C(F)(F)C(F)(F)C(F)(F)C(F)(F)C(F)(F)C(F)(F)F,–,inactive
CC[N+](CC)(CC)Cc1ccccc1,–,inactive
O=C1c2ccc(O)c(O)c2C(=O)c2c(O)ccc(O)c21,–,inactive
CN(Cc1cnc2nc(N)nc(N)c2n1)c1ccc(C(=O)N[C@@H](CCC(=O)O)C(=O)O)cc1,–,inactive
Cc1cccc2c1ccc1ccccc12,–,inactive
CC(C)(C)c1ccc(O)c(O)c1,31.5 µM (active),–
O=C1OC2(c3ccccc31)c1cc(I)c(O)c(I)c1Oc1c2cc(I)c(O)c1I,–,inactive
O=C(NO)c1ccccc1,19.2 µM (active),–
C=COC(=O)C(C)(C)CCCCCC,–,inactive
Cc1ccc(C(=O)c2ccccc2)cc1,–,inactive
O=C(O)C(F)(F)OC(F)(F)C(F)(F)OC(F)(F)C(F)(F)OC(F)(F)C(F)(F)C(F)(F)C(F)(F)F,48.6 µM (active) and 53.5 µM (active),–
OCCN1CN(CCO)CN(CCO)C1,34.1 µM (active),–

Compound,AC50,outcome
C=CC(C)(CCC=C(C)C)OC(C)=O (stereo not given),–,inactive
CCCCCc1ccc(O)cc1,–,inactive
O=C(O)CCC(F)(F)C(F)(F)C(F)(F)C(F)(F)C(F)(F)C(F)(F)F,36.5 µM (active),inactive
O=C(O)CCC(F)(F)C(F)(F)C(F)(F)C(F)(F)C(F)(F)F,–,inactive
O=P(O)(O)CCC(F)(F)C(F)(F)C(F)(F)C(F)(F)C(F)(F)C(F)(F)F,–,inactive
C=CC(=C)CC/C=C(\C)CCC=C(C)C,–,inactive
O=C(NCc1ncc(C(F)(F)F)cc1Cl)c1c(Cl)cccc1Cl,20 µM (active),–
CN(CCO)S(=O)(=O)C(F)(F)C(F)(F)C(F)(F)C(F)(F)C(F)(F)C(F)(F)C(F)(F)C(F)(F)F,–,inactive
NC(=NCCCCCCN=C(N)/N=C(\N)Nc1ccc(Cl)cc1)/N=C(\N)Nc1ccc(Cl)cc1,8.79 µM (active),–
COCN(COC)c1nc(N(COC)COC)nc(N(COC)COC)n1,–,inactive
Cc1ccc(N=Nc2c(O)ccc3ccccc23)c(C)c1,–,inactive
C[C@]12CC[C@@H]3c4ccc(O)cc4CC[C@H]3[C@@H]1C[C@@H](O)[C@@H]2O,–,inactive
CCOC(=O)CN[C@@H](C(=O)N1CC[C@H]1C(=O)NCc1ccc(/C(N)=N/O)cc1)C1CCCCC1,–,inactive
CC1=NN(c2ccccc2)C(=O)C1,–,inactive
Oc1cc2ccccc2cc1O,–,inactive
Clc1ccc(Nc2nnc(Cc3ccncc3)c3ccccc23)cc1,–,inactive
COC1=CC(=O)C[C@@H](C)[C@]12Oc1c(Cl)c(OC)cc(OC)c1C2=O,20 µM (active),–
CCCCC(CC)C(=O)OCCOCCOCCOCCOC(=O)C(CC)CCCC (stereo not given),0.016 µM (active),–
COc1cc(OC)nc(NC(=O)NS(=O)(=O)Nc2ccccc2C(=O)N(C)C)n1,–,inactive

# Reference: PubChem BioAssay (EPA / NIEHS)
